What was measured:
Type in all cases: functional
Plasmodium falciparum [1] = assay: GSK_TCMDC: Inhibition of Plasmodium falciparum 3D7 in whole red blood cells, using parasite LDH activity as an index of growth. Test compounds present at 2uM
Plasmodium falciparum [2] = assay: GSK_TCMDC: Inhibition of Plasmodium falciparum Dd2 in whole red blood cells, using parasite LDH activity as an index of growth. Test compounds present at 2uM
HepG2 = assay: GSK_TCMDC: Percent inhibition of human HepG2 cell line. Test compounds present at 10uM.

SMILES | Inhibition (Plasmodium falciparum [1]) [%] | Inhibition (Plasmodium falciparum [2]) [%] | Inhibition (HepG2) [%]
Cl.O=C(NC1CCC(CCN2Cc3cccc(F)c3C2)CC1)c1cccc(-c2cccnc2)c1 (stereo not given) | 98 | 82 | 16
CCCCCCn1c(Sc2ccc(C#N)c([N+](=O)[O-])c2)nnc1-c1ccc(OC)cc1 | 95 | 51 | 19
Cc1cccc2nc(-c3ccc(-c4cccc(CN5CCCC5CN)c4)cc3)[nH]c12.O=C(O)C(F)(F)F (stereo not given) | 91 | 32 | 7
CCOC(=O)c1ccc(OCCOc2ccccc2)cc1 | 99 | 0 | 63
O=C(C=CC(=O)N1CCCCC1)NCc1ccccc1 | 100 | 0 | 6
O=c1cnc2ccc(F)cc2n1CCN1CCC(NCc2cc(-c3ccccc3)cs2)CC1 | 91 | 14 | 0
O=C(Cc1ccc(-c2ccccc2)cc1)N[C@H]1CCN(Cc2ccc(OCCCN3CCCCC3)cc2)C1 | 99 | 27 | 36
CN1CCN(CCCN(Cc2cccc(-c3cccc(CNC4CCCC4)c3)c2)C(=O)CCC2CCCC2)CC1.O=C(O)C(F)(F)F | 100 | 96 | 35
CCCCCCN1CCC(NCc2ccc(C(F)(F)F)cc2)CC1.O=C(O)C(F)(F)F | 100 | 47 | 11
CC(C)C[C@H](NC(=O)c1cc(-c2ccc(F)cc2)no1)C(=O)O.CC(C)C[C@H](NC(=O)c1conc1-c1ccc(F)cc1)C(=O)O | 82 | 4 | 7
Cc1ccc(CCNCC(O)c2cccc(C(F)(F)F)c2)cc1.Cl (stereo not given) | 94 | 83 | 0
Cc1cc(N[C@@H](Cc2ccccc2)C(=O)NCc2cccc(F)c2)nc(NCc2ccccc2C)n1.O=C(O)C(F)(F)F | 100 | 75 | 6
O=c1ccc(CNc2nc(NCCc3ccccc3)nc3cc(Cl)ccc23)c[nH]1 | 95 | 78 | 21
Cc1ccnc(-n2c(C)cc(C=C3SC(=Nc4ccccc4)N(Cc4ccco4)C3=O)c2C)c1 | 99 | 98 | 0
O=C(NCC1CC1)C1CCN(C(c2ccccc2)c2ccc(Cl)c(Cl)c2)CC1 (stereo not given) | 97 | 96 | 7
CC(C)Nc1nc(NCCc2c[nH]cn2)nc(NCc2ccc(Cl)c(Cl)c2)n1 | 88 | 0 | 0
Cc1ccc2[nH]cc(/C=C/C(=O)NC3CCC(CCN4CCc5ccc(C#N)cc5CC4)CC3)c2c1.Cl (stereo not given) | 93 | 49 | 11
Clc1ccccc1CN1CCC(NCc2cccc(-n3ccnc3)c2)CC1.O=C(O)C(F)(F)F | 100 | 43 | 6
CCNc1cc(C(=O)N[C@@H](Cc2ccccc2)[C@H](O)CNCc2cc(C#N)ccc2OC)cc(N2CCCC2=O)c1.O=C(O)C(F)(F)F | 85 | 51 | 0
COc1ccc(Cn2c(Nc3cccc(C(F)(F)F)c3)nc3cc(C(=O)NCCN4CCCC4)cnc32)cc1Cl | 97 | 31 | 10

SMILES | Inhibition (Plasmodium falciparum [1]) [%] | Inhibition (Plasmodium falciparum [2]) [%] | Inhibition (HepG2) [%]
O=C(O)C(F)(F)F.Oc1ccc(CCNc2nc(NCCCOc3ccccc3-c3cccnc3)nc(N3CCNCC3)n2)cc1 | 92 | 1 | 10
O=C(O)C(F)(F)F.c1cc(-c2ccc(CNCc3ccc(-c4csnn4)cc3)cc2)cc(-c2nc3ccccc3[nH]2)c1 | 100 | 96 | 60
CC(=O)Nc1cccc(CNCc2ccc(-c3cnc(N4CCCC(c5ccccc5)C4)nc3)cc2)c1.O=CO (stereo not given) | 84 | 22 | 16
COc1cc2nc(N3CCC(CNC(=O)c4ccc(-c5ccc(C#N)cc5C)cc4)CC3)nc(N)c2cc1OC | 100 | 99 | 28
CNC(=O)C1Cc2c([nH]c3cc(Cl)ccc23)C2(CCN(CCc3ccccc3)CC2)N1 (stereo not given) | 91 | 3 | 14
CCOc1cccc(C(=O)Nc2cccc(CN3CCCN(Cc4ccc(O)cc4)CC3)c2)c1.O=C(O)C(F)(F)F | 91 | 31 | 23
CC[C@H]1CN2CCc3cc(OC)c(OC)cc3[C@@H]2C[C@@H]1C[C@H]1NCCc2cc(OC)c(OC)cc21 [EMETINE] | 100 | 99 | 43
CC(=O)c1cccc2[nH]c(C(=O)NC3CCC(CCN4CCc5ccc(C#N)cc5C4)CC3)cc12.Cl (stereo not given) | 96 | 0 | 12
CN(C)CCC(O)(c1ccc(Br)cc1)c1cccnc1 (stereo not given) | 96 | 1 | 22
O=C(Nc1ccc(F)c(Cl)c1)c1cc([N+](=O)[O-])cc2cn[nH]c12 | 100 | 67 | 32
CCN1CCC(N(Cc2ccc(-c3ccc(C(F)(F)F)cc3)cc2)C(=O)Cn2c(SCc3cccc(F)c3F)cc(=O)c3ccccc32)C1.O=C(O)C(O)C(O)C(=O)O (stereo not given) | 90 | 91 | 42
O=C(Nc1cccc(CN2CCN(Cc3ccc(O)cc3)CC2)c1)c1cc2ccccc2o1.O=C(O)C(F)(F)F | 81 | 12 | 8
Cc1cccc(NC(c2cccs2)c2c(NC(=O)c3ccccc3)sc(C)c2C)n1 (stereo not given) | 88 | 80 | 0
C[C@H](Cc1ccc(OCCCCCOc2ccc(C[C@@H](C)NC[C@H](O)c3cccc(Cl)c3)cc2)cc1)NC[C@H](O)c1cccc(Cl)c1.Cl | 99 | 100 | 99
CCN(C)c1cc(C(=O)N[C@@H](Cc2ccccc2)[C@H](O)CNC(C)(C)c2cccc(OC)c2)cc(N2CCCC2=O)c1 | 100 | 81 | 0
Cc1ccc(C)c(S(=O)(=O)Nc2ccc(Br)cc2C(=O)Nc2cccc(C(F)(F)F)c2)c1 | 81 | 98 | 56
Cl.Nc1c(I)cc(C(=O)Nc2ccc3nc4c(c(N)c3c2)CCCC4)cc1I | 100 | 99 | 40
Clc1cc(Nc2ncnc3sc(C#C[C@H]4CCCN4)cc23)ccc1OCc1cccnc1Cl.O=C(O)C(F)(F)F | 100 | 93 | 9
CN1CCc2cc(NS(=O)(=O)c3ccc(-c4ccc(Cl)cc4)cc3)c(OCCCN3CCCCC3)cc2CC1.Cl | 100 | 100 | 91
O=C(O)C1Cc2c([nH]c3ccccc23)C(c2ccc(Cl)cc2Cl)N1 (stereo not given) | 91 | 100 | 7

SMILES | Inhibition (Plasmodium falciparum [1]) [%] | Inhibition (Plasmodium falciparum [2]) [%] | Inhibition (HepG2) [%]
O=C(Nc1ccc2c(c1)CN(Cc1ccc(N3CCCC3)o1)CCC2)c1ccoc1.O=CO | 89 | 76 | 4
CN1CCN(Cc2cc3cc(NC(=O)/C=C/c4ccc(Cl)cc4)ccc3s2)CC1.Cl | 100 | 20 | 51
O=C(/C=C/c1ccc(Cl)c(Cl)c1)NCCCCCN1CCC(NC(=O)Nc2ccc(Br)cc2)CC1 | 100 | 7 | 36
COc1ccc(OC)c(NC(=O)CSc2nc(-c3ccccc3Cl)ns2)c1 | 95 | 32 | 0
CC(C)(C)CC(=O)Nc1ccc(Nc2cc(-c3ccncc3)cc3ncc(C(N)=O)cc23)cc1 | 97 | 85 | 5
Cc1cccc2nc(-c3ccc(-c4cccc(CN5CCCC5CN)c4)s3)[nH]c12.O=C(O)C(F)(F)F (stereo not given) | 91 | 45 | 20
Cc1cc(=NN=Cc2cccc(Cl)c2)c2ccc(F)cc2[nH]1 | 100 | 98 | 0
CC1=C(C(=O)Nc2cc3cn[nH]c3cc2F)C(c2cccc(O)c2F)CC(=O)N1 (stereo not given) | 97 | 98 | 1
Br.CCCN(CCCCCCNCCc1ccc(Cl)cc1)CCc1ccc(O)c(O)c1 | 91 | 11 | 26
CCCCCC(C)C(C)c1cc(OC(N)=O)c2c(c1)OC(C)(C)C=C2c1ccncc1 (stereo not given) | 96 | 0 | 81
COc1cccc(-c2ccc(O)c(CNCCc3cccc(F)c3)c2)n1 | 96 | 67 | 0
Cc1cc(C(=O)Nc2ccc3c(c2)CCN3C2CCN(Cc3ccc(O)cc3)C2)no1 (stereo not given) | 95 | 86 | 3
CCCNCc1ccc(-c2ccc(CN(CCOC)C(=O)CCC(=O)c3ccc(OC)c(F)c3)cc2)nc1.O=C(O)C(F)(F)F | 100 | 47 | 13
CC(=O)N1N=C(c2ccc(Cl)cc2)Sc2c1nc(-c1ccccc1)n2C(C)=O | 100 | 81 | 0
O=C(Nc1ccncc1)c1cn(-c2ccccc2)nc1-c1cccs1 | 98 | 10 | 7
CN(C)CCNC(=O)[C@H](Cc1ccccc1)NC(=O)c1ccc(O)c(-c2ccc(Cl)c(Cl)c2)c1 | 98 | 0 | 0
CCOc1ccc(C(=O)Nc2cc(Br)c3c(c2)CNCC3)cc1C#N.Cl | 97 | 32 | 17
CCOCCCn1c(=N)c(C(=O)NCc2ccc(F)cc2)cc2c(=O)n3cccc(C)c3nc21 | 100 | 40 | 21
CCOc1c(CNCCCNc2cc(O)c3ccccc3n2)cc(I)cc1OC | 91 | 6 | 0
O=C(Nc1ccc(-c2nc3ccccc3[nH]2)cc1)c1cccc([N+](=O)[O-])c1 | 100 | 56 | 45
